Measurements published in PubChem BioAssay (NCI).
Values joined by “and” are separate entries in the source; they are usually repeats but may differ in a detail not shown here. Equal values may be shown once. This is part of a sample that, as a whole, favours compounds with a hit. Of some 79,000 tested, about 15% had one in any assay. The source holds several records for some structures; these can differ, active in one and inactive in another. Active and inactive are the calls of the source. Cut-off read from the data, not from the text of the source: active = growth inhibition above about 70%; inactive = the rest.

What was measured:
[1] = NCI Yeast Anticancer Drug Screen. Data for the rad50 strain (AID 155);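 note: 0% = growth of vehicle-only cultures of the same strain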; settings: S. cerevisiae rad50 strain growth inhibition, stronger effect = higher value
Method in brief: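 Compounds were tested on a yeast strain with an engineered DNA damage repair alteration; the reported value is growth inhibition normalised to vehicle treatment.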

[2] = NCI Yeast Anticancer Drug Screen. Data for the mec2-1 strain (AID 157); settings: S. cerevisiae mec2-1 strain, stronger effect = higher value
Method in brief: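 Yeast mec2-1 mutant treated with compound. Readout: growth inhibition vs vehicle controls.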

[3] = NCI Yeast Anticancer Drug Screen. Data for the sgs1 mgt1 strain (AID 161);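 note: 0% = growth of cultures given vehicle only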; settings: S. cerevisiae sgs1 mgt1 strain, stronger effect = higher value
Method in brief: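 Inhibition of yeast growth, normalised to vehicle-treated controls, is reported for a strain bearing genetic alterations in DNA damage repair.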

[4] = NCI Yeast Anticancer Drug Screen. Data for the cln2 rad14 strain (AID 165);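 note: 0% = growth equal to vehicle treated cultures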; settings: S. cerevisiae cln2 rad14 strain, stronger effect = higher value
Method in brief: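 cln2 rad14 yeast strain; compound exposure; growth inhibition read vs vehicle controls.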

[5] = NCI Yeast Anticancer Drug Screen. Data for the bub3 strain (AID 167); settings: S. cerevisiae bub3 mutant strain, stronger effect = higher value
Method in brief: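 Growth of a checkpoint-deficient yeast mutant is measured after compound exposure. Values represent inhibition relative to vehicle.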

[6] = NCI Yeast Anticancer Drug Screen. Data for the mlh1 rad18 strain (AID 175); settings: S. cerevisiae mlh1 rad18 strain growth inhibition, stronger effect = higher value
Method in brief: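 Yeast w/ defined DNA-repair lesions; compound exposure; growth vs vehicle controls → % inhibition.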

[7] = at 5.0 µM (retest, dose inferred, filed as 0.5)
[8] = at 50.0 µM (retest, dose inferred, filed as 5.0)

SMILES | growth inhibition [1, 7] | growth inhibition [1, 8] | growth inhibition ([1]; at 50.0 µM) | growth inhibition [2, 7] | growth inhibition [2, 8] | growth inhibition ([2]; at 50.0 µM) | growth inhibition [3, 7] | growth inhibition [3, 8] | growth inhibition ([3]; at 50.0 µM) | growth inhibition [4, 7] | growth inhibition [4, 8] | growth inhibition ([4]; at 50.0 µM) | growth inhibition [5, 7] | growth inhibition [5, 8] | growth inhibition ([5]; at 50.0 µM) | growth inhibition [6, 7] | growth inhibition [6, 8] | growth inhibition ([6]; at 50.0 µM)
O=C1c2ccccc2C(=O)c2c(O)c(O)cc(O)c21 | 97% (active) | 97% (active) | 88.5% (active) and 11.4% (inactive) | 99% (active) | 98% (active) | 86.2% (active) and -3.5% (inactive) | 98% (active) | 97% (active) | 86% (active) and 14.2% (inactive) | 59% (inactive) | 95% (active) | 72.4% (active) and 9.2% (inactive) | 98% (active) | 97% (active) | 86.1% (active) and -9.1% (inactive) | 99% (active) | 97% (active) | 85.5% (active) and 25% (inactive)
CCCCCCCCCCCCSC(=NC)NC | 65% (inactive) and 27% (inactive) | 99% (active) and 98% (active) | 99.5% (active) and 99.4% (active) | 48% (inactive) and 19% (inactive) | 100% (active) and 98% (active) | 99.7% (active) and 99.5% (active) | 80% (active) and 65% (inactive) | 99% (active) | 99.4% (active) and 99.1% (active) | 4% (inactive) and -9% (inactive) | 99% (active) | 96.2% (active) and 98% (active) | 91% (active) and 46% (inactive) | 100% (active) | 99.5% (active) and 99% (active) | 27% (inactive) and 24% (inactive) | 99% (active) and 98% (active) | 99.1% (active) and 98.8% (active)
CC(=O)/C(=C\c1ccc(Cl)c(Cl)c1)C(=O)CCN(C)C | 13% (inactive) and 6% (inactive) | 42% (inactive) and 30% (inactive) | 49.2% (inactive) and 56% (inactive) | 13% (inactive) and -8% (inactive) | 43% (inactive) and 26% (inactive) | 78.2% (active) and 42.8% (inactive) | 22% (inactive) and 9% (inactive) | 45% (inactive) and 50% (inactive) | 58.6% (inactive) and 63.7% (inactive) | 19% (inactive) and 16% (inactive) | 17% (inactive) and 21% (inactive) | 18.8% (inactive) and 41.1% (inactive) | 5% (inactive) and 18% (inactive) | 41% (inactive) and 42% (inactive) | 58% (inactive) and 58.1% (inactive) | 20% (inactive) and 8% (inactive) | 50% (inactive) and 49% (inactive) | 74.2% (active) and 72.2% (active)
C=C1CCC[C@@H]2[C@@](C)(Cc3cc(O)ccc3O)C(C)CC[C@]12C (some centres undefined) | 16% (inactive) | 97% (active) | 97.5% (active) | 11% (inactive) | 97% (active) | 98.2% (active) | 25% (inactive) | 98% (active) | 97.7% (active) | -4% (inactive) | 97% (active) | 97.3% (active) | 0% (inactive) | 97% (active) | 97.8% (active) | 11% (inactive) | 96% (active) | 97.7% (active)
Clc1ccc(CN2CCCN(Cc3ccc(Cl)cc3)C2c2cc3ccccc3c3ccccc23)cc1 | 49% (inactive) | 99% (active) | 70% (active) | 19% (inactive) | 98% (active) | 68.5% (inactive) | 38% (inactive) | 98% (active) | 87.8% (active) | 22% (inactive) | 96% (active) | 33.1% (inactive) | 22% (inactive) | 98% (active) | 98.7% (active) | 45% (inactive) | 98% (active) | 89.2% (active)
Cc1ccc(C23C=CC(c4ccccc4)(C2)C2C(=O)OC(=O)C23)cc1 (centres undefined) | 86% (active) | 96% (active) | 98.5% (active) | 85% (active) | 97% (active) | 98.5% (active) | 81% (active) | 98% (active) | 98.6% (active) | 36% (inactive) | 97% (active) | 92.2% (active) | 85% (active) | 97% (active) | 98.7% (active) | 79% (active) | 97% (active) | 95.8% (active)
CCCCCCCCCCCCCCCCOP(=O)(O)OCC(NC(C)=O)C(=O)O (centres undefined) | -2% (inactive) | 100% (active) | 99.2% (active) | 17% (inactive) | 100% (active) | 99.5% (active) | 4% (inactive) | 95% (active) | 99.3% (active) | 37% (inactive) | 99% (active) | 99.3% (active) | 1% (inactive) | 97% (active) | 99.5% (active) | -1% (inactive) | 99% (active) | 99.4% (active)
O=S(=O)(O)c1ccc(NN(c2c(O)ccc3ccccc23)S(=O)(=O)O)cc1 | -12% (inactive) | 1% (inactive) | 18.2% (inactive) | -5% (inactive) | -11% (inactive) | -3.1% (inactive) | -16% (inactive) | -12% (inactive) | -19.7% (inactive) | -17% (inactive) | -84% (inactive) | 43.9% (inactive) | -9% (inactive) | -10% (inactive) | -29.8% (inactive) | -12% (inactive) | -19% (inactive) | 15.1% (inactive)
CCN(CC)Cc1cc2c(cc1O)CC[C@@H]1[C@@H]2CC[C@]2(C)C(=O)CC[C@@H]12 | 39% (inactive) | 80% (active) | 83.6% (active) and 25.6% (inactive) | -5% (inactive) | 60% (inactive) | 55.8% (inactive) and 15.2% (inactive) | 16% (inactive) | 47% (inactive) | 78.5% (active) and 22.2% (inactive) | -2% (inactive) | 11% (inactive) | 72.5% (active) and -21.2% (inactive) | 15% (inactive) | 67% (inactive) | 54% (inactive) and 56% (inactive) | 38% (inactive) | 81% (active) | 71.3% (active) and 20.9% (inactive)
COC1OC2COC(c3ccccc3)OC2C(O)C1OS(=O)(=O)c1ccc(C)cc1 (centres undefined) | -3% (inactive) | 1% (inactive) | 46.5% (inactive) and 3.9% (inactive) | 0% (inactive) | 51% (inactive) | 46.4% (inactive) and 2.7% (inactive) | -7% (inactive) | 46% (inactive) | 74.6% (active) and 16.9% (inactive) | -10% (inactive) | -8% (inactive) | 31.8% (inactive) and -1.35% (inactive) | -3% (inactive) | 2% (inactive) | 32.3% (inactive) and -1.1% (inactive) | -1% (inactive) | 49% (inactive) | 63.1% (inactive) and 0.65% (inactive)
C=CCN(CC=C)C(CC(=O)C(C)(C)C)=NCC | 0% (inactive) | -6% (inactive) | -14.9% (inactive) | -7% (inactive) | 6% (inactive) | -7.85% (inactive) | 0% (inactive) | -6% (inactive) | -5.85% (inactive) | 1% (inactive) | 1% (inactive) | 36% (inactive) | -3% (inactive) | 3% (inactive) | -3.75% (inactive) | -11% (inactive) | 1% (inactive) | -22.6% (inactive)
O=C1c2ccccc2C(=O)c2cc(S(=O)(=O)O)ccc21 | 3% (inactive) | 27% (inactive) | 73% (active) and 25.7% (inactive) | 1% (inactive) | 26% (inactive) | 36.2% (inactive) and 36.1% (inactive) | 6% (inactive) | 42% (inactive) | 67.7% (inactive) and 37% (inactive) | 6% (inactive) | 30% (inactive) | -26.8% (inactive) and 9.95% (inactive) | 0% (inactive) | 22% (inactive) | 67.3% (inactive) and 44.7% (inactive) | 7% (inactive) | 41% (inactive) | 77.7% (active) and 19.6% (inactive)
O=C1NS(=O)(=O)c2ccccc21 | -9% (inactive) | -81% (inactive) | 23.3% (inactive) and 33% (inactive) | -30% (inactive) | -32% (inactive) | 13.6% (inactive) and -8.5% (inactive) | -11% (inactive) | -43% (inactive) | -12.1% (inactive) and 24.2% (inactive) | -2% (inactive) | -17% (inactive) | 47.5% (inactive) and 29.4% (inactive) | -29% (inactive) | -122% (inactive) | 30.9% (inactive) and 50.3% (inactive) | -6% (inactive) | -43% (inactive) | -19.4% (inactive) and 20.9% (inactive)
